The values that follow come from PubChem BioAssay (NCI).

The nature of experiment [1]: NCI Yeast Anticancer Drug Screen. Data for the rad50 strain (AID 155).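 Also: 0% = growth of vehicle-only cultures of the same strain.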 The settings on record: S. cerevisiae rad50 strain growth inhibition, active compounds read high. The method, boiled down: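 Genetically altered yeast (DNA repair pathway); compound treatment; growth inhibition vs vehicle ctrl.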
Experiment [2] is described as follows: NCI Yeast Anticancer Drug Screen. Data for the mec2-1 strain (AID 157). The conditions noted are these: S. cerevisiae mec2-1 strain, active compounds read high. The method, boiled down:
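Cells of the genetically defined mec2-1 yeast strain are incubated with test compound. Inhibition of growth is calculated against vehicle-treated controls.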

A short description of experiment [3]: NCI Yeast Anticancer Drug Screen. Data for the sgs1 mgt1 strain (AID 161).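 Also: 0% = growth of cultures given vehicle only.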 The conditions noted are these: S. cerevisiae sgs1 mgt1 strain, active compounds read high. The method, boiled down: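 Inhibition of yeast growth, normalised to vehicle-treated controls, is reported for a strain bearing genetic alterations in DNA damage repair.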
Experiment [4] is described as follows: NCI Yeast Anticancer Drug Screen. Data for the cln2 rad14 strain (AID 165).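 Also: 0% = growth equal to vehicle treated cultures.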 The conditions noted are these: S. cerevisiae cln2 rad14 strain, active compounds read high. In short, it runs like this: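 The screen exposed genetically defined yeast (cln2 rad14) to test compounds and scored growth inhibition relative to vehicle-treated controls.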
Experiment [5] in a line: NCI Yeast Anticancer Drug Screen. Data for the bub3 strain (AID 167). The settings on record: S. cerevisiae bub3 mutant strain, active compounds read high. In short, it runs like this:
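Yeast carrying a defined mutation is treated with each compound, and growth is compared with that of vehicle-exposed cells to give inhibition.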

The nature of experiment [6]: NCI Yeast Anticancer Drug Screen. Data for the mlh1 rad18 strain (AID 175). The settings on record: S. cerevisiae mlh1 rad18 strain growth inhibition, active compounds read high. In short, it runs like this: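 Compound-treated yeast growth, normalised to vehicle controls. Strain bears defined DNA repair mutations.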
Where [7] appears, read: at 5.0 µM (retest, dose inferred, filed as 0.5).
Setting [8] is: at 50.0 µM (retest, dose inferred, filed as 5.0).

About 79,000 compounds went through this panel and 15% of them were active in at least one assay; those are over-represented in the sample as a whole. Values without a mark were called inactive. Activity calls are given as the source filed them. Rule as the data show it: active = growth inhibition above about 70%; inactive = the rest.

Take `COC(=O)c1c(C)cccc1C(=O)c1ccc(C)cc1C`: the growth inhibition in experiment [1] (setting [7]) was -14%; in experiment [1] (setting [8]), -4%; in experiment [1] (at 50.0 µM), 2.4%; in experiment [2] (setting [7]), -10%; in experiment [2] (setting [8]), -3%; in experiment [2] (at 50.0 µM), -0.1%. The growth inhibition in experiment [3] (setting [7]) was -4%; in experiment [3] (setting [8]) it was 9%; in experiment [3] (at 50.0 µM) it was 10.6%; in experiment [4] (setting [7]), -38%; in experiment [4] (setting [8]) it was -7%; in experiment [4] (at 50.0 µM), 2.75%. Also, the growth inhibition in experiment [5] (setting [7]) is -2%; in experiment [5] (setting [8]), -16%; in experiment [5] (at 50.0 µM), 5.05%; in experiment [6] (setting [7]), -11%; in experiment [6] (setting [8]) it was 21%; in experiment [6] (at 50.0 µM), 23.4%.

As for `N#CSCc1ccc(Cl)c(CSC#N)c1`, the growth inhibition in experiment [1] (setting [7]) was 18%; in experiment [1] (setting [8]), 99% (active); in experiment [1] (at 50.0 µM) it was 99% (active); in experiment [2] (setting [7]), 4%; in experiment [2] (setting [8]), 99% (active); in experiment [2] (at 50.0 µM), 99.3% (active). Also, the growth inhibition is 8% in experiment [3] (setting [7]); 99% (active) in experiment [3] (setting [8]); 98.8% (active) in experiment [3] (at 50.0 µM); 10% in experiment [4] (setting [7]); 98% (active) in experiment [4] (setting [8]); 98.2% (active) in experiment [4] (at 50.0 µM). For the same compound, the growth inhibition in experiment [5] (setting [7]) is 16%; in experiment [5] (setting [8]), 100% (active); in experiment [5] (at 50.0 µM), 98.8% (active); in experiment [6] (setting [7]), 10%; in experiment [6] (setting [8]) it was 99% (active); in experiment [6] (at 50.0 µM), 99% (active).

Turning to `CCC(=O)Sc1ccccc1C(=O)Nc1ccc(Cl)cc1`, the growth inhibition in experiment [1] (setting [7]) was 18%; in experiment [1] (setting [8]) it was 43%; in experiment [1] (at 50.0 µM), 88.5% (active); in experiment [2] (setting [7]) it was 28%; in experiment [2] (setting [8]), 64%; in experiment [2] (at 50.0 µM) it was 92.9% (active). Moreover, the growth inhibition is 12% in experiment [3] (setting [7]); 47% in experiment [3] (setting [8]); 52.4% in experiment [3] (at 50.0 µM); 23% in experiment [4] (setting [7]); 62% in experiment [4] (setting [8]); 53.1% in experiment [4] (at 50.0 µM). Also, the growth inhibition was 22% in experiment [5] (setting [7]); 74% (active) in experiment [5] (setting [8]); 56.4% in experiment [5] (at 50.0 µM); 29% in experiment [6] (setting [7]); 65% in experiment [6] (setting [8]); 85.2% (active) in experiment [6] (at 50.0 µM).

Consider `Cc1ccc(S(=O)(=O)Oc2ccc3oc4c(CO)ccc(NCCN(C)C)c4c(=O)c3c2)cc1`, for which the growth inhibition in experiment [1] (setting [7]) is 3%; in experiment [1] (setting [8]), 5%; in experiment [1] (at 50.0 µM), 16.6%; in experiment [2] (setting [7]) it was 0%; in experiment [2] (setting [8]), -32%; in experiment [2] (at 50.0 µM) it was -17.6%. Further, the growth inhibition in experiment [3] (setting [7]) is 2%; in experiment [3] (setting [8]), 16%; in experiment [3] (at 50.0 µM), 97.8% (active); in experiment [4] (setting [7]), 1%; in experiment [4] (setting [8]) it was 7%; in experiment [4] (at 50.0 µM), -2.35%. Besides, the growth inhibition is 3% in experiment [5] (setting [7]); 4% in experiment [5] (setting [8]); -9.25% in experiment [5] (at 50.0 µM); 3% in experiment [6] (setting [7]); 14% in experiment [6] (setting [8]); 43% in experiment [6] (at 50.0 µM).

As to `C[n+]1c(-c2ccc(/C=C/C=N\NC(=O)c3ccc(C(=O)N/N=C\C=C\c4ccc(-c5cn6ccccc6[n+]5C)cc4)cc3)cc2)cn2ccccc21`, the growth inhibition is 18% in experiment [1] (setting [7]); 98% (active) in experiment [1] (setting [8]); 96.1% (active) in experiment [1] (at 50.0 µM); 5% in experiment [2] (setting [7]); 97% (active) in experiment [2] (setting [8]); 96.8% (active) in experiment [2] (at 50.0 µM). Besides, the growth inhibition is 16% in experiment [3] (setting [7]); 98% (active) in experiment [3] (setting [8]); 96.8% (active) in experiment [3] (at 50.0 µM); 22% in experiment [4] (setting [7]); 97% (active) in experiment [4] (setting [8]); 96.3% (active) in experiment [4] (at 50.0 µM). The growth inhibition is 36% in experiment [5] (setting [7]); 97% (active) in experiment [5] (setting [8]); 95.5% (active) in experiment [5] (at 50.0 µM); 21% in experiment [6] (setting [7]); 97% (active) in experiment [6] (setting [8]); 96.8% (active) in experiment [6] (at 50.0 µM).

Regarding `COc1ccc(OC)c(C(Cc2ccnc3ccccc23)Cc2ccnc3ccccc23)c1`, the growth inhibition in experiment [1] (setting [7]) was 1%; in experiment [1] (setting [8]), 97% (active); in experiment [1] (at 50.0 µM), 99% (active); in experiment [2] (setting [7]), -14%; in experiment [2] (setting [8]), 97% (active); in experiment [2] (at 50.0 µM) it was 99.2% (active). Moreover, the growth inhibition was 3% in experiment [3] (setting [7]); 99% (active) in experiment [3] (setting [8]); 99% (active) in experiment [3] (at 50.0 µM); 1% in experiment [4] (setting [7]); 99% (active) in experiment [4] (setting [8]); 98.6% (active) in experiment [4] (at 50.0 µM). For the same compound, the growth inhibition in experiment [5] (setting [7]) is 10%; in experiment [5] (setting [8]) it was 98% (active); in experiment [5] (at 50.0 µM), 98.8% (active); in experiment [6] (setting [7]), -3%; in experiment [6] (setting [8]), 97% (active); in experiment [6] (at 50.0 µM), 98.8% (active).

For the compound `CN1C=CC(C(O)(c2ccccc2)c2ccccc2)CC1` (configuration not stated), the growth inhibition in experiment [1] (setting [7]) is -2%; in experiment [1] (setting [8]), 1%; in experiment [1] (at 50.0 µM), 1.25%; in experiment [2] (setting [7]), -6%; in experiment [2] (setting [8]) it was 8%; in experiment [2] (at 50.0 µM) it was 19.3%. Besides, the growth inhibition is 2% in experiment [3] (setting [7]); 0% in experiment [3] (setting [8]); 10% in experiment [3] (at 50.0 µM); -5% in experiment [4] (setting [7]); 4% in experiment [4] (setting [8]); 51.6% in experiment [4] (at 50.0 µM). Moreover, the growth inhibition was -5% in experiment [5] (setting [7]); -3% in experiment [5] (setting [8]); 16.7% in experiment [5] (at 50.0 µM); -4% in experiment [6] (setting [7]); 5% in experiment [6] (setting [8]); 22.8% in experiment [6] (at 50.0 µM).

Regarding `OC[P+](CO)(CO)C12CC3CC(CC(C3)C1)C2`, the growth inhibition in experiment [1] (setting [7]) was 12%; in experiment [1] (setting [8]), 13%; in experiment [1] (at 50.0 µM) it was 48.5%; in experiment [2] (setting [7]) it was 8%; in experiment [2] (setting [8]), 11%; in experiment [2] (at 50.0 µM) it was 71.1% (active). Further, the growth inhibition in experiment [3] (setting [7]) was 35%; in experiment [3] (setting [8]) it was 49%; in experiment [3] (at 50.0 µM) it was 69.8%; in experiment [4] (setting [7]) it was 18%; in experiment [4] (setting [8]) it was 30%; in experiment [4] (at 50.0 µM) it was 67.8%. For the same compound, the growth inhibition in experiment [5] (setting [7]) was 5%; in experiment [5] (setting [8]), 40%; in experiment [5] (at 50.0 µM), 78% (active); in experiment [6] (setting [7]), 11%; in experiment [6] (setting [8]), 25%; in experiment [6] (at 50.0 µM), 89% (active).

`O=[N+]([O-])c1ccc(-n2ncc3cccnc32)c([N+](=O)[O-])c1`: the growth inhibition in experiment [1] (setting [7]) was 1%; in experiment [1] (setting [8]), 99% (active); in experiment [1] (at 50.0 µM), 99% (active); in experiment [2] (setting [7]) it was -12%; in experiment [2] (setting [8]), 99% (active); in experiment [2] (at 50.0 µM) it was 93.6% (active). For the same compound, the growth inhibition in experiment [3] (setting [7]) is 2%; in experiment [3] (setting [8]), 100% (active); in experiment [3] (at 50.0 µM) it was 99.3% (active); in experiment [4] (setting [7]), -1%; in experiment [4] (setting [8]), 98% (active); in experiment [4] (at 50.0 µM) it was 46.9%. The growth inhibition in experiment [5] (setting [7]) is 33%; in experiment [5] (setting [8]), 99% (active); in experiment [5] (at 50.0 µM), 92% (active); in experiment [6] (setting [7]), 26%; in experiment [6] (setting [8]) it was 100% (active); in experiment [6] (at 50.0 µM), 99.5% (active).
